Here are results for one compound from PubChem BioAssay (EPA / NIEHS).

This experiment is described as follows: CEETOX_H295R_ANDR_noMTC: CeeTox H295R High-throughput Steroidogenesis Assay for Androstenedione (ANDR), maximum tolerated concentration (MTC) filtered results only (AID 2283915). The conditions noted are these: actives raise or lower the signal. A digest of the protocol:
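H295R cells, passage 10 or below, prestimulated 48 h with 10 uM forskolin, then exposed 48 h to chemical in 0.1% DMSO. Medium androstenedione extracted with MTBE, quantified by HPLC-MS/MS; concentrations not MTC-filtered; bidirectional fit versus DMSO.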

Molecules are shown by their SMILES. Active and inactive are the calls of the source. The calls were made as follows: active = hit-call score of the fitted dose curve at least 0.9, where 1 is the maximum; inactive = score below 0.9.

As for `CCCCCCCCOC(=O)c1ccccc1C(=O)OCCCCCCCC`, the call was inactive.
